Experimental data from PubChem BioAssay AID449743 (Southern Research Specialized Biocontainment Screening …, 2010).
Measured potencies and affinities stand elsewhere. Calls of active or inactive are those of the source. No rule for the calls is given here.

assay: PhoP-promoter GFP reporter inhibition, GFP fluorescence, round 4, purified and synthesized compounds, late-stage follow-up (AID 449743); details: Salmonella Typhi PhoP-promoter GFP reporter, 4 h; series mostly up to 150 µM; inhibition: at the top concentration

Row | SMILES | inhibition
1 | S=C(NCc1ccc(Cl)cc1)NC1CCOCC1 | -4.47% (inactive)
2 | O=C(Nc1ccc(Cl)cc1)N1CCN(Cc2ccccc2F)C1 | 14.8% (inactive)
3 | S=C(NCc1ccc(Cl)cc1)NC1CCCCC1 | 21.1% (inactive)
4 | FC(F)(F)c1ccc(NC(=S)NCc2ccc(Cl)cc2)cc1 | -0.02% (inactive)
5 | O=C(Nc1ccc(Cl)cc1)N1CCCN(Cc2cccc(F)c2)C1 | 36.1% (inactive)
6 | S=C(NCc1ccc(Cl)cc1)Nc1ccccc1I | 13.1% (inactive)
7 | S=C(NCc1ccc(Cl)cc1)NN1CCOCC1 | 13.6% (inactive)
8 | FC(F)(F)c1ccccc1NC(=S)NCc1ccc(Cl)cc1 | -17.6% (inactive)
9 | O=C(Nc1ccc(Cl)cc1)N1CCCN(Cc2cccc(Br)c2)C1 | -6.15% (inactive)
10 | S=C(NCc1ccc(Cl)cc1)Nc1cccc(Br)c1 | -18.7% (inactive)
11 | CN1CCN(C(=S)NCc2ccc(Cl)cc2)CC1 | 18.2% (inactive)
12 | Cc1ccccc1NC(=O)N1CCCN(Cc2ccccc2F)C1 | -17.2% (inactive)
13 | S=C(NCc1ccc(Cl)cc1)Nc1ccccn1 | 18.8% (inactive)
14 | S=C(NCc1ccc(Cl)cc1)Nc1ccc(I)cc1 | 13.2% (inactive)
15 | O=C(NC1CCCCC1)N1CCCN(Cc2ccccc2F)C1 | -9.24% (inactive)
16 | S=C(NCc1ccccc1)NCc1ccc(Cl)cc1 | -12.6% (inactive)
17 | N#Cc1ccc(CN2CCCN(C(=O)Nc3ccc(Cl)cc3)C2)cc1 | -9.53% (inactive)
18 | S=C(NCc1ccc(Cl)cc1)Nc1ccccc1Br | 15.5% (inactive)
19 | S=C(NCc1ccc(Cl)cc1)Nc1ccncn1 | 14.1% (inactive)
